Read-out in assay [1]: Interleukin-1 alpha (IL1a), IL1A (gene 3552)
The experiment in a line: BSK_KF3CT_IL1a: BioMAP Diversity Plus: KF3CT Assay for Interleukin-1 alpha (IL1a) Biomarker Activity (AID 2283070). The settings on record: primary human keratinocytes with fibroblasts; actives raise or lower the signal. The essentials:
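Human keratinocyte plus foreskin fibroblast primary co-culture, sampled 24 h after chemical dosing. IL-1a measured by ELISA; responses fitted bidirectionally against DMSO baseline (negative control), so gain or loss of signal both count.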

Read-out in assay [2]: TIMP metallopeptidase inhibitor 2 (TIMP2), TIMP2 (gene 7077)
Description: BSK_KF3CT_TIMP2: BioMAP Diversity Plus: KF3CT Assay for TIMP metallopeptidase inhibitor 2 (TIMP2) Biomarker Activity (AID 2283071). The settings on record: primary human keratinocytes with fibroblasts; actives raise or lower the signal. The method, boiled down:
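Co-culture of human primary keratinocytes and foreskin fibroblasts, measured 24 h after chemical dosing. TIMP-2 quantified by ELISA and fitted in both directions relative to DMSO. Cytotoxicity checked in parallel cultures by SRB total-protein staining.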

Read-out in assay [3]: Transforming growth factor beta 1 (TGFb1), TGFB1 (gene 7040)
Description: BSK_KF3CT_TGFb1: BioMAP Diversity Plus: KF3CT Assay for Transforming growth factor beta 1 (TGFb1) Biomarker Activity (AID 2283072). The settings on record: primary human keratinocytes with fibroblasts; actives raise or lower the signal. The method, boiled down:
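Human keratinocyte/foreskin fibroblast co-culture; TGF-b1 measured by ELISA 24 h after dosing, fitted bidirectionally versus DMSO. Cytotoxicity checked in parallel cultures by total protein (SRB staining, 560 nm).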

Read-out in assay [4]: C-C motif chemokine 2 (Homo sapiens) (UniProt P13500)
The experiment in a line: BSK_KF3CT_MCP1: BioMAP Diversity Plus: KF3CT Assay for Monocyte Chemoattractant Protein 1 (MCP1/CCL2) Biomarker Activity (AID 2283073). Conditions: primary human keratinocytes with fibroblasts; actives raise or lower the signal. The essentials: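 Keratinocytes and foreskin fibroblasts were co-cultured, dosed with chemical, and sampled 24 h later. MCP-1 was quantified by ELISA, and the endpoint was analyzed with bidirectional fitting using DMSO as negative control.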

Read-out in assay [5]: Matrix Metallopeptidase 9 (MMP9), MMP9 (gene 4318)
The experiment in a line: BSK_KF3CT_MMP9: BioMAP Diversity Plus: KF3CT Assay for Matrix Metallopeptidase 9 (MMP9) Biomarker Activity (AID 2283074).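 For AC50: MMP9 protein level quantified by ELISA in the co-culture.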 The settings on record: primary human keratinocytes with fibroblasts; actives raise or lower the signal. The method, boiled down: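 Keratinocyte plus foreskin fibroblast human primary skin co-culture was dosed with chemical and MMP-9 was quantified by ELISA 24 h later. Bidirectional curve fitting used DMSO as negative control and activity baseline.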

Read-out in assay [6]: urokinase plasminogen activator (uPA), PLAU (gene 5328)
The experiment in a line: BSK_KF3CT_uPA: BioMAP Diversity Plus: KF3CT Assay for urokinase plasminogen activator (uPA) Biomarker Activity (AID 2283075). Conditions: primary human keratinocytes with fibroblasts; actives raise or lower the signal. The method, boiled down: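 Human keratinocyte plus foreskin fibroblast primary co-culture exposed to chemical for 24 h. uPA levels were quantified by ELISA, and activity was fitted bidirectionally against a DMSO negative-control baseline.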

Read-out in another assay: CD40, CD40 (gene 958)
Description: BSK_LPS_CD40: BioMAP Diversity Plus: LPS Assay for CD40 Biomarker Activity (AID 2283076). Conditions: primary human HUVEC with PBMC; actives raise or lower the signal. The method, boiled down:
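CD40 signal, measured by ELISA, is fitted in both directions relative to DMSO vehicle. The system is an LPS-driven human vascular primary co-culture of endothelial cells and PBMC, sampled 24 h after compound addition.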

Read-out in assay [7]: E-selectin (Homo sapiens) (UniProt P16581)
Description: BSK_LPS_Eselectin: BioMAP Diversity Plus: LPS Assay for Eselectin Biomarker Activity (AID 2283077). Conditions: primary human HUVEC with PBMC; actives raise or lower the signal. The essentials:
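Signal of E-selectin, detected by ELISA, served as the endpoint; cells were umbilical vein endothelium with PBMC, read 24 h after treatment. DMSO defined baseline, and both increases and decreases were fitted.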

Read-out in assay [8]: Interleukin-8 (IL8), CXCL8 (gene 3576)
Description: BSK_LPS_IL8: BioMAP Diversity Plus: LPS Assay for Interleukin-8 (IL8) Biomarker Activity (AID 2283078). Conditions: primary human HUVEC with PBMC; actives raise or lower the signal. The method, boiled down: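 Endothelial cells and PBMC from human donors are co-cultured, treated with chemicals and LPS, then assayed for IL-8 by ELISA after 24 h. Parallel SRB staining (0.1% SRB after 10% TCA fixation, 560 nm) flags cytotoxicity.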

Assay [9] in a line: BSK_LPS_SRB: Viability Assessment in the BioMAP Diversity Plus: LPS Assay (AID 2283079).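 Note: total protein by sulforhodamine B absorbance as a cytotoxicity measure; measured one day after compound addition.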 The settings on record: primary human HUVEC with PBMC. The essentials:
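Overt cytotoxicity was gauged by sulforhodamine B total-protein staining in a primary human vascular endothelial and mononuclear cell co-culture 24 h post-dosing. Activity was fitted in both directions relative to DMSO.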

Values joined by “and” are separate entries in the source; they are usually repeats but may differ in a detail not shown here. Equal values may be shown once. Some compounds were tested as several samples or in several runs, with calls that do not always agree. Active and inactive are the calls of the source. Rule for the calls: active = hit-call score of the fitted dose curve at least 0.9, where 1 is the maximum; inactive = score below 0.9.

Sequence of E-selectin (Homo sapiens) (P16581 whole entry, looked up): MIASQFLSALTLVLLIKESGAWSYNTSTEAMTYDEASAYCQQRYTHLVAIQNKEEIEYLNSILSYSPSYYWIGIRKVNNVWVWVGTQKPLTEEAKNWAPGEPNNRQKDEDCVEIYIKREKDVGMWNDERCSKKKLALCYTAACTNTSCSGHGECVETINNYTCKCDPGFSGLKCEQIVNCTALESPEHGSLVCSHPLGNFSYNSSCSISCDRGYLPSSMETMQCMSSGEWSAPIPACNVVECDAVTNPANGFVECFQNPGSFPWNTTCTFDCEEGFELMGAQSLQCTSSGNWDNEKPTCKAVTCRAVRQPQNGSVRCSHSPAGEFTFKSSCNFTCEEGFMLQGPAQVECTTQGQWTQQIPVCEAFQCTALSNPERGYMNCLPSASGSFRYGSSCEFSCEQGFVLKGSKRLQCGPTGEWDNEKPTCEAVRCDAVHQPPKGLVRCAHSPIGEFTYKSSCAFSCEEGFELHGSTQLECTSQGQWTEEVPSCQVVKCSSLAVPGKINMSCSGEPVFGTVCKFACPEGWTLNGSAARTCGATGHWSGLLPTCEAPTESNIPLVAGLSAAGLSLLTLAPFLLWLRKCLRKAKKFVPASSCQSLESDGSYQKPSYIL

Consider `COc1cccc(C(=O)NN(C(=O)c2cc(C)cc(C)c2)C(C)(C)C)c1C`, for which the result in assay [1], in assay [2], in assay [3], in assay [4], in [5] and in assay [6] was inactive. For the same compound, the outcome is “inactive” in the assay with CD40, CD40 (gene 958); “inactive” in assay [7]; “inactive” in assay [8]; “inactive” in assay [9].
In the case of `CC[C@H](C)[C@H]1O[C@]2(C=C[C@@H]1C)C[C@@H]1C[C@@H](C/C=C(\C)[C@@H](O[C@H]3C[C@H](OC)[C@@H](O[C@H]4C[C@H](OC)[C@@H](NC)[C@H](C)O4)[C@H](C)O3)[C@@H](C)/C=C/C=C3\CO[C@@H]4[C@H](O)C(C)=C[C@@H](C(=O)O1)[C@]34O)O2`, the AC50 in assay [1] was 5.84 µM (active); in assay [2], 8.99 µM (active); in assay [3] it was 10.8 µM (active); in assay [4] it was 7.96 µM (active); in [5], 6.21 µM (active); in assay [6], 9.27 µM (active). Further, the AC50 with CD40, CD40 (gene 958) is 1.86 µM (active); in [7], 5.98 µM (active); in assay [8], 5.57 µM (active); in [9] it was 5.52 µM (active).
For `O=[N+]([O-])c1cc(C(F)(F)F)c(Cl)c([N+](=O)[O-])c1Nc1ncc(C(F)(F)F)cc1Cl`, the half-maximal activity concentration (AC50) in [2] was 588 nM (active) and 11.3 µM (active); in assay [3], 7.7 µM (active); in [4], 1.71 µM (active) and 15.5 µM (active); in [5], 991 nM (active) and 5.6 µM (active); in [6] it was 1.37 µM (active) and 7.61 µM (active); in the assay with CD40, CD40 (gene 958), 1.44 µM (active) and 6.49 µM (active). The AC50 was 1.55 µM (active) and 3.22 µM (active) in assay [7]; 2.33 µM (active) and 3.94 µM (active) in assay [8]; 2 µM (active) and 3.96 µM (active) in assay [9]. In addition, the outcome in assay [3] was inactive.
`CCOP(=S)(OCC)Oc1cc(C)nc(C(C)C)n1`: the result in assay [1], in assay [2], in assay [3], in assay [4], in assay [5] and in assay [6] was inactive. Besides, the outcome in the assay with CD40, CD40 (gene 958) was “inactive”; in assay [7] it was “inactive”; in [8], “inactive”; in assay [9] it was “inactive”.
As to `CCOP(=S)(Oc1cnc(C(C)(C)C)nc1)OC(C)C` (centres undefined), the AC50 in assay [2] was 38.4 µM (active); in assay [5], 27.1 µM (active); with CD40, CD40 (gene 958), 37.9 µM (active); in [7] it was 30.9 µM (active); in assay [8], 30.5 µM (active); in assay [9], 30.3 µM (active). Also, the outcome in [3], in [4] and in assay [6] was inactive.
Consider `CNc1cnn(-c2cccc(C(F)(F)F)c2)c(=O)c1Cl`, for which the result in assay [1], in assay [2], in assay [3], in assay [4], in [5] and in assay [6] was inactive. Moreover, the outcome with CD40, CD40 (gene 958) is “inactive”; in assay [7] it was “inactive”; in assay [8] it was “inactive”; in assay [9] it was “inactive”.
Take `COc1cc(OC)nc(Sc2cccc(Cl)c2C(=O)O)n1`: the result in [1], in assay [2], in [3], in assay [4], in assay [5] and in [6] was inactive. The outcome was “inactive” with CD40, CD40 (gene 958); “inactive” in assay [7]; “inactive” in assay [8]; “inactive” in assay [9].
As to `CC(C1CC1)C(O)(Cn1cncn1)c1ccc(Cl)cc1` (centres undefined), the result in assay [1], in [2], in [3], in assay [4], in [5] and in assay [6] was inactive. In addition, the outcome in the assay with CD40, CD40 (gene 958) is “inactive”; in [7], “inactive”; in [8], “inactive”; in assay [9], “inactive”.
For `CCCCN(CC)c1c([N+](=O)[O-])cc(C(F)(F)F)cc1[N+](=O)[O-]`, the result in assay [1], in assay [2], in assay [3], in assay [4], in [6] and in assay [8] was inactive. Also, in assay [9], the outcome was inactive. In addition, the AC50 was 22.1 µM (active) in [5]; 34.2 µM (active) with CD40, CD40 (gene 958); 20 µM (active) in [7].
For the compound `O=C(O)c1cc(Oc2ccc(C(F)(F)F)cc2Cl)ccc1[N+](=O)[O-]`, the result in assay [1], in [2], in [3], in assay [4], in assay [5] and in assay [6] was inactive. Also, the outcome is “inactive” with CD40, CD40 (gene 958); “inactive” in [7]; “inactive” in assay [8]; “inactive” in assay [9].
Turning to `CSC1=N[C@@](C)(c2ccccc2)C(=O)N1Nc1ccccc1`, the outcome is “inactive” in assay [1]; “inactive” in assay [2]; “inactive” in assay [3]; “inactive” in [4]; “inactive” in assay [6]; “inactive” with CD40, CD40 (gene 958). In addition, the AC50 was 29.9 µM (active) in assay [5], 10.6 µM (active) in [7], 1.7 µM (active) in assay [8] and 20 µM (active) in assay [9].
Turning to `CC(=NC#N)N(C)Cc1ccc(Cl)nc1`, the outcome in assay [1], in assay [2], in assay [3], in assay [4], in assay [5] and in assay [6] was inactive. Further, the outcome in the assay with CD40, CD40 (gene 958) was “inactive”; in assay [7], “inactive”; in assay [8], “inactive”; in [9], “inactive”.
Turning to `Nc1nc(N)nc(NC2CC2)n1`, the result in assay [1], in assay [2], in assay [3], in [4], in assay [5] and in [6] was inactive. Besides, the outcome was “inactive” in the assay with CD40, CD40 (gene 958); “inactive” in [7]; “inactive” in assay [8]; “inactive” in assay [9].
In the case of `FC(F)C(F)(F)OCC(Cn1cncn1)c1ccc(Cl)cc1Cl` (centres undefined), the outcome in assay [1], in [2], in assay [3], in assay [4], in [5] and in assay [6] was inactive. Moreover, the result in assay [7] and in assay [8] was inactive. Moreover, the half-maximal activity concentration (AC50) was 17.1 µM (active) in the assay with CD40, CD40 (gene 958) and 20 µM (active) in [9].
For `CCC(CC)Nc1c([N+](=O)[O-])cc(C)c(C)c1[N+](=O)[O-]`, the result in [1], in [2], in assay [3], in assay [4] and in assay [6] was inactive. Moreover, the AC50 in assay [5] was 8.34 µM (active); with CD40, CD40 (gene 958) it was 20 µM (active); in assay [7], 16.8 µM (active); in assay [8], 18 µM (active); in assay [9], 20 µM (active).
As to `N#CSCSC#N`, the AC50 in assay [1] is 8.09 µM (active); in assay [2], 5.72 µM (active); in assay [3], 5.17 µM (active); in assay [4] it was 5.31 µM (active); in [5], 6.04 µM (active); in assay [6] it was 6.91 µM (active). Besides, the half-maximal activity concentration (AC50) is 5.33 µM (active) with CD40, CD40 (gene 958); 6.28 µM (active) in assay [7]; 5.94 µM (active) in assay [8]; 5.37 µM (active) in [9].
For `Cc1nn(-c2cc(NS(C)(=O)=O)c(Cl)cc2Cl)c(=O)n1C(F)F`, the result in [1], in [2], in [3], in assay [4], in assay [5] and in [6] was inactive. In addition, the outcome in the assay with CD40, CD40 (gene 958) was “inactive”; in assay [7] it was “inactive”; in assay [8] it was “inactive”; in assay [9], “inactive”.

Broadly, the AC50 is the concentration at which the activity in the assay is half-maximal.

For the origin of these results see PubChem BioAssay (EPA / NIEHS).
